In the library only some 6.6% were active in any assay of this set; here they are far more common.
GRIN3A LBD mod = binders of NR3A ligand-binding domain, primary screen, biophysical, differential scanning fluorimetry, uHTS; Glutamate receptor ionotropic, NMDA 3A (GRIN3A) ligand-binding domain; NR3A LBD differential scanning fluorimetry, Tm shift; 0% = protein alone, 100% = glycine-bound protein; Tm shift relative to glycine control, % at 25 µM; hit rate 2.5% among 340,000; AID 1259313, 2017;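 active = melting temperature shift of at least 10% of the positive control shift, at one fixed dose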
Beta cell apopt = inhibitors of cytokine-induced beta cell apoptosis, primary screen, luminescence | INS-1E cytokine-induced death, ATP luminescence, 48 h; percent of positive-control rescue, neutral wells zero | protection from apoptosis, % (test concentration not listed) | hit rate 0.8% among 300,000 | AID 435005, 2010;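 active = Every replicate reaches about 75%, or at least half do and their mean reaches it too, limit read from the data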;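 also: higher means more ATP so stronger rescue from cytokine killing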
Gli-Sufu antag = Gli-Sufu pathway antagonists, primary screen, luciferase luminescence, Sufu-KO-LIGHT cells, uHTS | inhibition, % at 5 µM | Sufu-KO-LIGHT fibroblasts, Gli luciferase reporter luminescence | hit rate 0.74% among 340,000;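 active = inhibition above about 55%, limit read from the data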
MPTP inh = mitochondrial permeability transition pore inhibitors, primary screen, biochemical, isolated mouse mitochondria, absorbance; Ca2+ swelling absorbance, 30 min; inhibition, % at 10 µM; hit rate 1.4% among 360,000; AID 602449, 2012;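 active = inhibition of 50% or more, scaled per plate between neutral and stimulator controls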
Mdm2-MdmX inh = inhibitors of human Mdm2-MdmX association, primary screen, cell-based, luminescence, split luciferase, SaOS-2, uHTS. AID 485346, 2010. hit rate 3% among 330,000. Protein Mdm4 (Homo sapiens) + E3 ubiquitin-protein ligase Mdm2 (Homo sapiens), …. inhibition, % at 8 µM. SaOS-2 split-luciferase Mdm2/MdmX complementation;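 active = inhibition of at least 50% at 8 µM in the primary screen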
Target sequence (O15151 whole entry, looked up): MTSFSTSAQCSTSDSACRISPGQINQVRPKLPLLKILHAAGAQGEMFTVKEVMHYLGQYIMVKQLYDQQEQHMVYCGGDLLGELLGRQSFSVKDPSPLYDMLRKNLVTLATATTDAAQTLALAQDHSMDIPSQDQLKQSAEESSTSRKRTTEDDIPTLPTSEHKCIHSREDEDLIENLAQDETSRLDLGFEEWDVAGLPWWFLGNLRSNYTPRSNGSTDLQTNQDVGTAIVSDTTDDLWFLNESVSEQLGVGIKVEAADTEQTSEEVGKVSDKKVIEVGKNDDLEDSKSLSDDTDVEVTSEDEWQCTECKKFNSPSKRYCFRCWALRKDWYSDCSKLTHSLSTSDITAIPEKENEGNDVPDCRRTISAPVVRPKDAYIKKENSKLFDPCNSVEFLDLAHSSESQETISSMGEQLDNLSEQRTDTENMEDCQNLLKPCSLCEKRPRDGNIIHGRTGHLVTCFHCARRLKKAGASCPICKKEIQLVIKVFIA
Target sequence (Q00987 whole entry, looked up): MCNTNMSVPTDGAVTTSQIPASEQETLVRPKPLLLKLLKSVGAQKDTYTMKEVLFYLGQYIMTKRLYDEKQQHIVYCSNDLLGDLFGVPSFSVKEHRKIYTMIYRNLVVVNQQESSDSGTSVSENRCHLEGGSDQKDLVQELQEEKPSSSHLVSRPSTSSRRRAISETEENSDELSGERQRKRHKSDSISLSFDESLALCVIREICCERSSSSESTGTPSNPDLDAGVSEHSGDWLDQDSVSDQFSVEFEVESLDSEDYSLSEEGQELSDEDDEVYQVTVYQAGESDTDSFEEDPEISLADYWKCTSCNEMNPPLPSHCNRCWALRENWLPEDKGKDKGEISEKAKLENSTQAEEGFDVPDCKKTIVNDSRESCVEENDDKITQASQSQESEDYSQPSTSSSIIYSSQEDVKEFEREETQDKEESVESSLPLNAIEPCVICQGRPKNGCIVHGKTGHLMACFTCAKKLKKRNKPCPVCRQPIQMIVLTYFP
CSC inhib = cancer stem cell viability inhibitors, primary screen, luminescence | inhibition, % at 7.5 µM | hit rate 1.1% among 300,000 | cancer stem cell-like cells viability; in the data active = inhibition above about 75%; tested in HMLE shEcad cells
Mdm2 MdmX conf = Mdm2-MdmX complex disruptors, retested hits, confirmation, luminescence, single concentration | shares compounds with Mdm2-MdmX inh | Mdm2-MdmX binding, luminescent assay | inhibition, % at 8 µM | hit rate 55% among 10,000 | AID 489028, 2010; in the data active = inhibition above about 40%
FLuc counter = full-length luciferase signal inhibition, confirmation, counter-screen for Mdm2/MdmX interaction inhibitor project, cell-based, single concentration, SaOS-2. shares compounds with Mdm2-MdmX inh. SaOS-2 full-length luciferase counterscreen, luminescence. inhibition, % at 8 µM. hit rate 77% among 6,200;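 active = mean inhibition at 8 µM reaching about 37%, which flags the compound as non-specific, limit read from the data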;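 also: p53-null SaOS-2 cells with luciferase driven by a doxycycline-inducible promoter; compound on cells about two nights before reading with doxycycline added after day one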
A number is an active result; 0 = inactive; - = not tested or not shown; + = active, no number.

SMILES	GRIN3A LBD mod	Beta cell apopt	Gli-Sufu antag	MPTP inh	Mdm2-MdmX inh	CSC inhib	Mdm2 MdmX conf	others
COc1ccc(-c2csc(NC(=O)CS(=O)(=O)c3ccccc3)n2)cc1OC	-	-	-	0	-	-	-
COc1ccc(-c2cc(C(=O)NNC3=NCCC3)c3c(C)nn(-c4ccccc4)c3n2)cc1	0	0	0	0	69	-	56	FLuc counter=0
Nc1ccccc1SCC1CSc2nc3ccccc3c(=O)n21 (stereo unspecified)	0	0	0	0	0	0	-
O=C1c2ccccc2-c2n[nH]c3cccc1c23	0	-	0	0	53.4	-	0
COc1ccc(S(=O)(=O)NCC2CCC(C(=O)O)CC2)cc1 (stereo unspecified)	0	0	0	0	0	0	-
CCCn1c(CCNc2nc(-c3cccc(Br)c3)cs2)nc2ccccc21	0	-	0	0	-	-	-
COc1ccc(N(CC(=O)NCCSCc2ccco2)S(=O)(=O)c2ccccc2)cc1Cl	0	0	0	0	0	0	-
Nc1cc2c(cc1Cl)N(Cc1ccccc1)C(=O)CO2	0	0	0	0	0	-	-
COc1ccc(-c2cc(-c3n[nH]c(=S)n3-c3cccc4ccccc34)[nH]n2)cc1	0	0	0	0	0	0	-
CCC(c1nnnn1-c1ccc2c(c1)OCCO2)N1CCN(C/C=C/c2ccccc2)CC1 (stereo unspecified)	-	-	-	0	-	-	-
COC(=O)c1[nH]c2cc(C)ccc2c1NC(=O)CN1CCCc2ccccc21	0	0	0	0	0	0	-
CCN(CC)CCOC(=O)c1ccc(NC(=O)c2cn(-c3ccccc3)nc2-c2cccs2)cc1	0	-	0	0	50	-	0	FLuc counter=101
CC[C@]12c3[nH]c4ccc(Cl)cc4c3CCN1C(=O)[C@@H](CC(=O)NC(C)(C)C)C[C@@H]2C(=O)N1CCN(C(=O)c2ccco2)CC1	0	-	0	0	0	-	-
O=C(O)c1ccc(N2C(=O)CC(N3C(=O)/C(=C/c4ccc(Cl)cc4)SC3=S)C2=O)cc1 (stereo unspecified)	0	0	0	0	0	0	-
CC(C)(C)NC(=O)C[C@H]1C[C@H](C(=O)N2CCOCC2)[C@@]2(CCC3CCCC3)c3[nH]c4cc(-c5ccco5)ccc4c3CCN2C1=O	0	-	0	0	73.1	-	0
CCc1cc(=O)oc2cc(OCC(=O)N3CCC[C@H]3C(=O)O)ccc12	0	0	0	0	0	0	-
CCN(CC)S(=O)(=O)c1ccc(N2CCOCC2)c(NC(=O)CC23CC4CC(CC(Br)(C4)C2)C3)c1	0	0	0	0	0	-	-
O=C(Nc1ccc(N2CCOCC2)c(Cl)c1)c1c(F)c(F)c(F)c(F)c1F	0	0	0	0	57	0	46	FLuc counter=45
O=[N+]([O-])c1ccc(-c2ccc(/C=N/Nc3nc(N4CCCC4)nc(N4CCCC4)n3)o2)cc1	0	0	0	0	92.8	0	66.7	FLuc counter=49.3
COc1cc(S(=O)(=O)N2CCOCC2)ccc1NC(=O)COC(=O)c1ccc(Cl)nc1	0	0	0	0	0	0	-
CCN1CCN(Cc2ccc(NC(=O)c3ccc(C)c(NC(=O)c4nccn4C)c3)cc2C(F)(F)F)CC1	0	0	0	0	0	0	-
COc1ccc(-c2cnc(C(O)c3ccc(OC)c(F)c3)[nH]2)cc1 (stereo unspecified)	-	-	-	0	-	-	-
COc1ccc(Sc2ccccc2CN(C)C)cc1OC	0	0	0	0	0	-	-
CC1(NC(=O)Cc2c(Cl)cccc2Cl)CCS(=O)(=O)C1 (stereo unspecified)	0	0	0	0	0	-	-
COC(=O)c1ccc2nc(NC(=O)CCS(=O)(=O)c3ccccc3)sc2c1	0	0	0	0	91	0	68	FLuc counter=0
SMILES	GRIN3A LBD mod	Beta cell apopt	Gli-Sufu antag	MPTP inh	Mdm2-MdmX inh	CSC inhib	Mdm2 MdmX conf	others
CC(C)(C)c1ccc(NC(=O)c2ccc(=O)[nH]n2)cc1	0	0	0	0	0	0	-
CC(=O)Oc1ccc(/C=C2/SC(=S)N(Cc3ccccc3)C2=O)cc1	0	0	0	0	0	0	-
CC(=O)Nc1ccc(S(=O)(=O)N(CCO)Cc2ccccc2)cc1	0	0	0	0	0	0	-
CC(C)(C)Nc1nc(SCC(=O)Nc2ccccc2Cl)nc(N2CCOCC2)n1	17	-	0	0	0	0	-
Cc1ccc2cc(CCNC(=O)c3cc4ccccc4o3)c(=O)[nH]c2c1C	0	-	0	0	0	0	-
N#Cc1ccc(NC(=O)Nc2ccc(Oc3ccc(NC(=O)Nc4ccc(C#N)cc4)cc3)cc2)cc1	32.3	0	0	0	60.0	0	74.3	FLuc counter=0
CCOC(=O)c1c(NC(C)=O)sc2c(OCC(O)CN(CC)CC)c(Br)ccc12 (stereo unspecified)	0	0	0	0	85.2	0	0
N#CC1=C(N)OC2=C(CC/C2=C\c2ccccc2Cl)C1c1ccccc1Cl (stereo unspecified)	0	0	0	0	66	0	0
Cc1c(C(=O)OCCOC(C)C)[nH]c2c1C(=O)CC(c1ccco1)C2 (stereo unspecified)	0	0	0	0	64	0	48	FLuc counter=86
CC(C)(C)OC(=O)[C@H](Cc1ccccc1)NC(=O)c1nc[nH]c1C(=O)N1CCN(C(=O)OC(C)(C)C)CC1	0	0	0	0	74.0	0	0
O=C(Nc1ccc(F)cc1)c1cc(-c2ccccn2)nc2c(Cl)cccc12	0	0	0	0	60.0	0	46.1	FLuc counter=61.5
CCCNC(=O)C1(C)CCN(Cc2noc(-c3ccccc3OC)n2)C1 (stereo unspecified)	-	-	-	0	-	-	-
NS(=O)(=O)c1ccc(CCN2C(=O)/C(=C\c3ccc(Cl)cc3)SC2=S)cc1	0	0	0	0	95.1	0	96.5	FLuc counter=46.4
COc1cc(C2=NOC(C(=O)Nc3cc(C)on3)C2)cc(OC)c1OC (stereo unspecified)	0	0	0	0	0	0	-
O=C(Nc1cccc(-c2csc(Nc3ccccc3)n2)c1)c1cc([N+](=O)[O-])cc(C(F)(F)F)c1	0	0	0	0	0	0	-
O=C(/C=C/c1ccc(Cl)cc1)NC(=S)Nc1ccc(C(=O)O)cc1	0	0	0	0	0	0	-
CCOC(=O)c1c(OCCO)nn(-c2ccccc2)c1N	0	0	0	0	0	0	-
Cc1ccc(-c2cc(C(F)F)n3ncc(C(=O)Nc4c(C)nn(Cc5c(Cl)cccc5Cl)c4C)c3n2)cc1	0	0	0	0	80	0	0
Cc1cccc(C)c1NC(=O)CN1C(=O)CCSc2ccc(S(=O)(=O)N3CCCC3)cc21	0	0	0	0	0	0	-
COc1ccc(CNC(=O)C(NC(C)=O)C(=O)Nc2ccc(C(C)C)cc2)cc1 (stereo unspecified)	0	0	0	0	0	0	-
CCCCCCOC(=O)c1ccc(N)cc1	0	0	0	0	0	0	-
